NALP1 inh: blocks the NALP1 inflammasome reconstituted in yeast; inhibition, % at 10 µM; 280,000 tested, 0.61% active; S. cerevisiae NALP1/ASC/caspase-1 growth, X-gal OD620, 72 h; AID 2071; in the data active = inhibition mostly above about 24%, no sharp cut-off; inactive = mostly below about 32%
PfHsp90 yeast 2: growth inhibition of yeast expressing Plasmodium Hsp90; S. cerevisiae expressing PfHsp90, BacTiter-Glo ATP, 48 h; yeast lacking PDR1 and PDR3 efflux regulators; inhibition, % at 9.4 µM; 310,000 tested, 0.32% active; AID 504621;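 active = every replicate shows inhibition above about 80%, whatever the replicate mean, limit read from the data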;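 note: 0% = DMSO neutral controls and 100% = 20 µM radicicol positive controls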
tim23-1 inh: tim23-1 yeast growth inhibition. inhibition, % at 20 µM. 330,000 tested, 1.3% active. S. cerevisiae tim23-1 growth, BacTiter-Glo luminescence, 24 h;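 active = growth inhibition of the mutant yeast at or above 50%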;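 note: temperature-sensitive mutant grown at 25 °C; plate controls were DMSO-treated mutant yeast for no effect and medium wells lacking yeast for full effect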
tim10-1 inh: tim10-1 yeast growth inhibition. inhibition, % at 20 µM. S. cerevisiae tim10-1 ts strain growth, BacTiter-Glo, 24 h. 330,000 tested, 2.2% active;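 active = inhibition of at least 40%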;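 note: mutant grown at 25 °C; 0% = DMSO wells with yeast and 100% = wells holding no yeast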
TIM10 inh: inhibits growth of TIM10 yeast strain | S. cerevisiae TIM10 strain growth, BacTiter-Glo luminescence, 24 h | inhibition, % at 10 µM | 330,000 tested, 1.4% active | AID 463195;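 active = inhibition of 40% or more at the single tested concentration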;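 note: wild-type TIM10 isogenic control strain grown at permissive 25 °C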
SKKanGAS inh: inhibitors of SKKanGAS S. pyogenes growth in kanamycin (SK-promoter or general growth effect); inhibition, % at 7.5 µM; 300,000 tested, 1.3% active; AID 1662; BacTiter-Glo, 6 h;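 active = mean replicate score, as percent of positive control median, at least 50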;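 note: strain carries kanamycin resistance gene driven by streptokinase promoter and grows in 40 µg/ml kanamycin; loss of luminescence reflects streptokinase promoter inhibition or plain growth inhibition; 0% = median of DMSO wells and 100% = positive control at its reference dose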
tim10-1 confirm: tim10-1 yeast growth inhibition, confirmed. shares compounds with tim10-1 inh. S. cerevisiae tim10-1 ts strain growth, BacTiter-Glo, 24 h. inhibition, % at 20 µM. 7,400 tested, 56% active. AID 463213;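 active = inhibition of yeast growth at or above a set limit in either of two repeat tests at 20 µM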;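 note: tim10-1 mutant grown at permissive 25 °C to find synthetic lethal compounds; 0% = DMSO yeast wells and 100% = medium wells without yeast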
Starred values were filed as active, the others as inactive; nt = no result shown. Shown are actives, neighbours in structure and some others; about 4.8% of the full set was active somewhere.

SMILES | NALP1 inh | PfHsp90 yeast 2 | tim23-1 inh | tim10-1 inh | TIM10 inh | SKKanGAS inh | tim10-1 confirm
COC(=O)c1cccc(NC(=O)c2cc3sccc3n2C)c1 | 12 | 11 | 34 | 44* | 31 | -5 | 31
O=C(CSc1nnnn1C1CCCC1)N1CCOCC1 | -8 | -7 | 2 | -10 | -10 | -7 | nt
COc1cccc(/C=N/NC(=O)C(=O)NCc2ccco2)c1O | 32 | -8 | 37 | 58* | 31 | 3 | 14
Cc1csc(NC(=O)c2cnc3ccccc3n2)n1 | 2 | 16 | 8 | 17 | 21 | -3 | nt
COc1ccc(-c2nc3n(c(=O)c2C#N)CCCS3)cc1 | -3 | -4 | -12 | 7 | 8 | 11 | nt
Cc1coc2c1C(=O)C(=O)c1c-2ccc2c(C)cccc12 | nt | -112 | 19 | 51* | 9 | 73* | 8
CC[N+](C)(C)CC/C=C1/c2ccccc2Sc2ccc(Cl)cc21 | 12 | nt | -10 | 11 | -13 | 7 | nt
O=C(CNc1cccc([N+](=O)[O-])c1)N/N=C/c1ccc([N+](=O)[O-])o1 | 8 | -1 | 25 | 36 | 35 | 4 | nt
O=C(CN(Cc1ccc(Br)cc1)S(=O)(=O)c1ccccc1)NCc1cccnc1 | 20 | 8 | 17 | 35 | 2 | -6 | nt
COc1ccc2oc(=O)c(-c3csc(Nc4cccc(O)c4)n3)cc2c1 | 41 | 103* | 35 | 45* | 35 | 27 | 37*
Cc1sc2ncn3c(C)nnc3c2c1C | 24 | -21 | 15 | 25 | -1 | 6 | nt
CC(C)C1O/C(=N/C(=O)Nc2ccc(Cl)c(Cl)c2)NC1=O (stereo not given) | -14 | nt | 50 | 57* | 36 | 79* | 47*
O=C(O)c1cccc(Nc2ccc3nonc3c2[N+](=O)[O-])c1 | 1 | -31 | -7 | -9 | -6 | 2 | nt
COc1ccccc1/C=C/[C@@H]1C[C@H]2CN(Cc3cccc(Cl)c3)C(=O)[C@]23CCCN13 | -6 | -12 | 27 | 43* | 20 | -1 | 26
COc1ccccc1N=Cc1nc(-c2ccccc2)oc1OC(C)=O | 3 | 6 | 45 | 52* | 32 | 4 | 26
CC(C1CC1)N(C(=O)c1ccccc1O)c1ccccc1 (stereo not given) | 11 | nt | 41 | 40 | 18 | 0 | 29
CCO[C@H]1OC(C(N)=O)=C[C@@H](c2ccccc2)[C@@H]1CCCO | 1 | 24 | 12 | 4 | 11 | 4 | nt
O=S(=O)(N/N=C1/CC(c2ccccc2)Oc2ccccc21)c1ccc(Br)cc1 (stereo not given) | 4 | nt | 29 | 41* | 29 | 36 | 29*
O=S(=O)(N/N=C1/CCCc2ccccc21)c1ccc(Br)cc1 | 8 | -43 | 28 | 42* | 36 | 10 | 24
CC1Cc2ccccc2N1C(=O)CSc1nnnn1Cc1ccccc1 (stereo not given) | 1 | 3 | 39 | 60* | 38 | 4 | 45*
CC1CCCCN1C(=O)C(Cc1ccccc1)N1C(=O)C2CCCCC2C1=O (stereo not given) | 16 | -3 | 26 | 38 | 16 | -6 | nt
OC(CNC1CCCc2ccccc21)COc1c(Cl)cccc1Cl (stereo not given) | 22 | 2 | -49 | 4 | -19 | 7 | nt
COC(=O)c1cc(Br)c(=O)n(-c2ccccc2OC)c1 | -2 | -3 | -5 | -16 | 0 | 5 | nt
Fc1ccc(-n2nnnc2-c2cnc(-c3cccs3)nc2C(F)(F)F)cc1 | 5 | nt | 13 | 41* | 33 | 7 | 19
c1ccc(-n2nnnc2SCc2cccc3nsnc23)cc1 | 3 | -8 | 36 | 40* | 23 | 5 | 33*
O=C(N=Nc1c(O)[nH]c2ccccc12)Nc1ccccc1 | nt | -5 | nt | nt | nt | nt | nt
O=C(NCC(c1ccco1)N1CCN(c2ccccc2F)CC1)C1CCCCC1 (stereo not given) | nt | 8 | 26 | 18 | 3 | -4 | nt
CC(=O)c1ccc(NC(=O)C2CCN(S(=O)(=O)c3cccc4cccnc34)CC2)cc1 | 16 | 7 | 37 | 41* | 18 | 0 | 29
